Potency and affinity values are given separately. A number with no mark means an inactive call.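 The calls were made as follows: active = a fitted half-maximal concentration no higher than twice the top valid tested dose, with signal falling as cells die; inconclusive = flat curve between -70% and -30%, or poor fit; inactive = the rest, including signal rising instead of falling.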
assay: HeLa cell cytotoxicity, dose response, cytotoxicity control, ATP luminescence, cherry-pick samples (AID 687004); conditions: HeLa viability, ATP luminescence (CellTiter-Glo), 48 h; series mostly up to 26 µM; activity change, negative = cytotoxicity: at the top concentration;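 also: 0% = neutral control median and -100% = staurosporine 10 µM control median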

Structure (SMILES)	activity change, negative = cytotoxicity
CCc1ccc(NC(=O)[C@H](C)NC(=O)C2CCN(C(=O)[C@@H](N)C(C)C)CC2)cc1	5.57%
Cc1ccc(N(CC(=O)NCCSCc2ccco2)S(=O)(=O)c2ccc(F)cc2)cc1	3.46%
CCCC(=O)Nc1ccc2c(c1)OC[C@@H](C)N(Cc1ccccn1)C[C@@H](C)[C@H](OC)CN(C)C2=O	12.1%
CCOC(=O)CNC(=O)CSc1ncnc2c1cnn2-c1ccccc1	7.11%
Cc1ccccc1-n1ncc2c(SCC(=O)N3c4ccccc4CC3C)ncnc21 (stereo not given)	24.6%
O=C(COc1ccccc1)NCc1ccccc1	-4.34%
O=C(NC(=S)Nc1ccccc1[N+](=O)[O-])c1ccccc1	3.95%
CC(=O)c1ccc(OCC(=O)NCc2ccc(F)cc2)cc1	19.4%
CC12CC3CC(C)(C1)CC(C(=O)NC(=S)N1CCCCC1)(C3)C2	18.3%
COc1cccc(NC(=O)CN2CCN(S(=O)(=O)c3ccc(C(C)C)cc3)CC2)c1	7%
Cc1cc(C(=O)Nc2cccc3c2O[C@@H](CN(C)S(=O)(=O)c2ccccc2)[C@@H](C)CN([C@@H](C)CO)C3=O)n(C)n1	0.215% [at 23.5 µM]
CCC(=O)Nc1ccc2c(c1)OC[C@H](C)N(C(=O)c1ccc(F)cc1)C[C@@H](C)[C@@H](OC)CN(C)C2=O	5.63%
O=C(COc1ccc2c(c1)CCC2)NCc1ccc(Cl)cc1	1.56%
CC(NC(=O)COc1ccccc1-c1ccccc1)c1ccccc1 (stereo not given)	-0.383%
Cc1ccc(N(C(=O)C2CCC(=O)N2)C2(C(=O)NC3CCCC3)CCCCC2)cc1 (stereo not given)	-2.46%
CCC(C)N(C(=O)CSc1ncnc2c1cnn2-c1ccccc1)C1CCS(=O)(=O)C1 (stereo not given)	-4.76%
C[C@@H]1CN([C@@H](C)CO)S(=O)(=O)c2ccc(C3=CCCC3)cc2O[C@@H]1CN(C)Cc1ccccc1F	158%
C[C@H]1CN([C@@H](C)CO)C(=O)c2cc(C#CC3(O)CCCC3)cnc2O[C@@H]1CN(C)Cc1cccnc1	6.52%
CCC(=O)N1CCC1(C)C(=O)Nc1ccc(C)c(C)c1 (stereo not given)	14.3%
CC(C)NC(=O)Nc1ccc2c(c1)C(=O)N([C@H](C)CO)C[C@H](C)[C@H](CN(C)Cc1ccncc1)OCCCC[C@H](C)O2	-2.73%

Structure (SMILES)	activity change, negative = cytotoxicity
Cc1cccc(C)c1NC(=S)NN(Cc1ccccc1)c1ccccc1	9.31%
O=C(NC[C@@H]1[C@@H](c2ccccc2)[C@H](CO)N1C(=O)C1CCC1)NC1CCCC1	1.26% [at 23.5 µM]
CC(C)Sc1nc2ncnc(N)c2[nH]1	9.42%
CC(C)CC#Cc1cnc2c(c1)C(=O)N([C@@H](C)CO)C[C@@H](C)[C@@H](CN(C)C(=O)c1cccc(F)c1)O2	9.84%
COc1cccc(CNC(=O)COc2ccc(C(=O)c3ccccc3)cc2)c1	7.56%
CCC(=O)N1[C@H](CN(C)C(C)=O)[C@@H](c2ccc(C3=CCCCC3)cc2)[C@@H]1CO	11.3%
CC(C)NC(=O)N(C)C[C@@H]1Oc2c(NC(=O)C3CCCCC3)cccc2C(=O)N([C@@H](C)CO)C[C@@H]1C	33.5%
CN1c2ccc(Br)cc2[C@@H]2[C@@H](CCN2C(=O)Cc2cccnc2)[C@@H]1CO	4.75% [at 23.5 µM]
COc1cc(NC(=O)CN2CCN(S(=O)(=O)c3ccc(C(C)C)cc3)CC2)cc(OC)c1	20.1%
CNC(=O)CN(c1ccc(OC)cc1)S(=O)(=O)c1ccc(F)cc1	11.8%
Cc1cc(OCC(=O)N(C)Cc2ccccc2)cc(C)c1Cl	-13.7%
Cc1cc(C)c(NC(=O)CN2CCN3CCCC3C2)c(C)c1 (stereo not given)	-3.25%
Cc1ccc(C)c(NC(=O)C2(C)CCN2C(=O)C(C)C)c1 (stereo not given)	14.7%
CO[C@H]1CC[C@@H]2CCOc3c(C#N)cccc3C(=O)N(C)C[C@@H](OC)[C@@H](C)C(=O)N(C)C[C@@H]1O2	1.97%
O=C(COc1ccccc1)NCc1ccc2c(c1)OCO2	-1.84%
CC(=O)N1[C@H](CO)[C@H](c2ccc(-c3ccccc3)cc2)[C@@H]1CNC(=O)C1CC1	-3.41%
CCCNC(=O)C[C@H]1CC[C@H]2[C@@H](COC[C@@H](O)CN2S(=O)(=O)c2ccc(Oc3ccccc3)cc2)O1	3.53%
Cc1ccc(N2C(=O)CC(N3CCN(c4ccc(F)cc4)CC3)C2=O)c(C)c1 (stereo not given)	10.1%
CCC(=O)N1[C@H](CO)[C@H](c2ccc(-c3ccc(F)cc3)cc2)[C@@H]1CNC(C)=O	52.8%
O=C1CCC(C(=O)Nc2cccc3ccccc23)N1 (stereo not given)	-4.43%

From PubChem BioAssay
